Results on seven compounds are retold here after PubChem BioAssay.

Experiment [1] can be described thus: viability loss in pontine glioma line – cell-based, SU-DIPG-XVII, MIPE5.0, CellTiter-Glo, qHTS, dose response (AID 1347060).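 As to AC50: cells exposed to compound for 48 hours before viability readout.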 As to conditions: CellTiter-Glo ATP luminescence. For orientation: In ATP-based viability assays light output follows the ATP content of the culture.
Experiment [2] is described as follows: viability loss in pontine glioma line – cell-based, SU-DIPG-XIII, MIPE4.0, CellTiter-Glo, qHTS, dose response (AID 1347061; cut-off not given, nearly all actives have AC50 up to about 37 µM;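 also: cells exposed to compound for 48 hours before readout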). Particulars: CellTiter-Glo ATP luminescence.
Experiment [3] in a line: viability loss in pontine glioma line – cell-based, JHH-DIPG-1, MIPE4.0, CellTiter-Glo, qHTS, dose response (AID 1347062; cut-off not given, nearly all actives have AC50 up to about 27 µM;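 as to AC50: cells exposed to compound for two days before readout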). Particulars: JHH-DIPG-1 viability, CellTiter-Glo ATP luminescence.
The nature of experiment [4]: viability loss in pontine glioma line – cell-based, SU-DIPG-XIII, MIPE5.0, CellTiter-Glo, qHTS, dose response (AID 1347064; cut-off not given, nearly all actives have AC50 up to about 23 µM;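 as to AC50: cells exposed to compound for 48 hours before the viability read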). Particulars: CellTiter-Glo ATP luminescence.
The nature of experiment [5]: viability loss in pontine glioma line – cell-based, SU-DIPG-XXV, MIPE5.0, CellTiter-Glo, qHTS, dose response (AID 1347065).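 Also: cells exposed to compound for 48 hours before ATP readout.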 As to conditions: CellTiter-Glo ATP luminescence.
Experiment [6] can be described thus: JHH-DIPG-1 glioma cell viability, MIPE5.0 library, CellTiter-Glo luminescence, qHTS (AID 1347067).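 Also: cells exposed to compound for 48 hours before readout.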 As to conditions: JHH-DIPG-1 glioma viability, CellTiter-Glo ATP luminescence.
Experiment [7] in a line: viability loss with induced miR-34 in A549 – imaging, A549 dox-inducible miR-34, nuclei and caspase counts, primary screen (AID 1347080;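 active = compounds whose cell count with miR-34 switched on is under 0.7 times the count with it off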). Particulars: A549 miR-34 inducible, Hoechst nuclei count, 48 h.
A short description of experiment [8]: MELAS cybrid and Rieske KO viability enhancers – cell-based, MELAS cybrids, Rieske KO mouse fibroblasts, CellTiter-Glo, primary screen (AID 1508586;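 active = mean z-score across replicates of 1.96 or higher in either the MELAS or the Rieske mutant cell line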;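 also: z relative to plate mean and SD of compound and empty wells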). As to conditions: low glucose.
Experiment [9] is described as follows: growth inhibition of DIPG cells – cell-based, MIPE4.0 library, CellTiter-Glo luminescence, qHTS (AID 1347066; cut-off not given, nearly all actives have AC50 up to about 30 µM;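 also: cells exposed to compound for 48 hours before readout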). Particulars: SU-DIPG-VI viability, CellTiter-Glo ATP luminescence.
Experiment [10] is described as follows: growth inhibition of DIPG cells – cell-based, MIPE5.0 library, qHTS (AID 1347068; cut-off not given, nearly all actives have IC50 up to about 30 µM;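 as to IC50: cells exposed to compound for 48 hours before viability readout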). As to conditions: SU-DIPG-XXV viability. (In general: Quantitative high-throughput screening tests each substance at several concentrations.)
A short description of experiment [11]: viability loss in pontine glioma line – cell-based, SU-DIPG-IV, MIPE4.0, CellTiter-Glo, qHTS, dose response (AID 1347063; cut-off not given, nearly all actives have AC50 up to about 30 µM;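 also: compound exposure lasted 48 hours before the viability readout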). Particulars: CellTiter-Glo ATP luminescence.
A short description of experiment [12]: compounds altering HSF1 focus formation in cells – imaging, Selleck Cancer Library (AID 1347162; in the data active = plate-normalised HSF1 focus index below about 0.46). As to conditions: human cells, HSF1 nuclear foci imaging, at 10 µM; SSMD: measured here: HSF1 foci SSMD mean; cell count: measured here: cell number; plate-normalised HSF1 focus index: stronger effect = lower value.
[13] abbreviates: stronger effect = lower value, cell number ratio, induced over uninduced.
The mark [14] stands for this setting: measured here: relative caspase fold change +Dox/-Dox.
The mark [15] stands for this setting: measured here: total cells with miR-34 induction, stronger effect = lower value.
[16] abbreviates: measured here: total cells without miR-34 induction.
The mark [17] stands for this setting: MELAS cybrid survival, CellTiter-Glo 48 h, stronger effect = higher value.
Setting [18] is: Rieske KO mouse fibroblast survival, CellTiter-Glo 72 h.

Each structure is given as a SMILES string. Results filed as inconclusive are left out. Calls of active or inactive are those of the source. Unless noted, the limit is not given here; nearly all actives have AC50 up to about 26 µM.

The term AC50 denotes the concentration at which the activity in the assay is half-maximal. In the case of `Cc1cc(C(=O)NOCCO)c(Nc2ccc(I)cc2F)n(C)c1=O`, the AC50 in experiment [1] was 0.166 µM (active); in experiment [2], 0.132 µM (active); in [3], 0.105 µM (active); in [4], 0.132 µM (active); in [5] it was 0.295 µM (active); in experiment [6] it was 0.059 µM (active). In addition, the fold change in [7] (setting [13]) is 1.09 (inactive); in experiment [7] (setting [14]), 0.434. For the same compound, the cell count was found to be 3770 in experiment [7] (setting [15]) and 3450 in [7] (setting [16]). The z-score in experiment [8] (setting [17]) is -0.704 (inactive); in [8] (setting [18]) it was -1.56.

For `CC(C)(C)OC(=O)CN(Cc1ccc(Cl)cc1)Cc1ccc([N+](=O)[O-])s1`, the AC50 is 18.6 µM (active) in experiment [1], 16.6 µM (active) in experiment [4] and 11.8 µM (active) in [5]. For the same compound, the result in experiment [2], in experiment [3], in [9] and in [10] was inactive.

In the case of `Cn1cc(-c2ccc3ncc(Cc4ccc5ncccc5c4)n3n2)cn1`, the compound was called inactive in experiment [1], in [2], in experiment [3], in [4], in experiment [5] and in experiment [9]. The compound was called inactive in experiment [6] and in experiment [10]. Also, the fold change was 0.865 (inactive) in [7] (setting [13]) and 0.902 in experiment [7] (setting [14]). In addition, the cell count was 8680 in experiment [7] (setting [15]) and 10000 in [7] (setting [16]). Besides, the z-score is -0.376 (inactive) in [8] (setting [17]) and 0.544 in experiment [8] (setting [18]).

As a reminder, the IC50 is the concentration at which inhibition is half-maximal. For `CC1(C)C(N(O)C(=O)Nc2ccc(Cl)cc2)N(c2ccc(Cl)cc2)C(=O)N1CC(=O)N/N=C/C=C/c1ccc([N+](=O)[O-])o1` (stereo unspecified), the AC50 in [1] is 7.42 µM (active); in experiment [2], 26.4 µM (active); in experiment [3], 10.5 µM (active); in experiment [4] it was 3.72 µM (active); in [5], 14.8 µM (active); in experiment [9] it was 20.9 µM (active). Moreover, the AC50 in experiment [6] is 6.61 µM (active). Besides, the IC50 in [10] was 18.6 µM (active).

In the case of `O=C(O)c1ccc(O)c2ncc(N3CCOCC3)cc12`, the compound was called inactive in experiment [1], in experiment [3] and in experiment [10]. Further, the AC50 in experiment [2] was 26.4 µM (active); in experiment [11] it was 23.5 µM (active); in experiment [9], 26.4 µM (active); in experiment [6], 23.5 µM (active).

On to `CC[C@H](CO)Nc1nc(NCc2ccccc2)c2ncn(C(C)C)c2n1`, for which the AC50 in experiment [1] was 20.9 µM (active); in experiment [2] it was 16.6 µM (active); in [3] it was 26.4 µM (active); in experiment [11] it was 20.9 µM (active). Also, the fold change in [7] (setting [13]) is 0.923 (inactive); in experiment [7] (setting [14]), 1.07. Moreover, the cell count in [7] (setting [15]) amounted to 983; in [7] (setting [16]), 1060; in [12], 7490. The compound further came in with an SSMD in [12] of 1.82. For the same compound, the plate-normalised HSF1 focus index in [12] is 1.11 (inactive).

Take `CCc1cccc(CC)c1NC(=O)N1Cc2[nH]nc(NC(=O)c3ccc(N4CCN(C)CC4)cc3)c2C1`: the concentration at half-maximal activity (AC50) in [1] was 0.934 µM (active); in experiment [2], 14.8 µM (active); in [4], 2.09 µM (active); in experiment [5], 0.661 µM (active). In addition, the compound was classed as inactive in [3] and in experiment [9]. For the same compound, the results for the fold change in [7] (setting [13]) and in [7] (setting [14]) were 1 (inactive) and 0.697, respectively. Also, the cell count stood at 2360 in experiment [7] (setting [15]) and 2350 in [7] (setting [16]). For the same compound, the values for the z-score in experiment [8] (setting [17]) and in experiment [8] (setting [18]) were -0.115 (inactive) and -0.878, respectively.
